Data published in ChEMBL document CHEMBL1157539, “Thousands of chemical starting points for antimalarial lead identification” (Nature, 2010).

What follows are compounds tested on Plasmodium falciparum (assay: GSK_TCMDC: Inhibition of Plasmodium falciparum Dd2 in whole red blood cells, using parasite LDH activity as an index of growth. Test compounds present at 2uM).
Assay type: functional

| SMILES | Inhibition |
| --- | --- |
| Clc1ccc2c(NCc3ccc4c(c3)OCO4)ccnc2c1 | 97% |
| COc1cc2nc(NCCCN3CCCCC3)nc(NCc3ccccc3)c2cc1OC | 3% |
| CC(C)c1cc2c(ccc3nc(N)nc(N)c32)o1 | 37% |
| O=S(=O)(Nc1ccc(CCN2CCCCC2CCN2CCCC2)cc1)c1ccc(-c2ccccc2)cc1 (stereo not given) | 18% |
| Cc1ccc(/C=C/C(=O)NCCCCCN2CCN(C(=O)Nc3ccc(Cl)c(C(F)(F)F)c3)CC2)cc1 | 0% |
| CN1CCCN(Cc2ccc(-c3cccc(NC(=O)c4cccc(Cl)c4)c3)cc2)CC1.O=C(O)C(F)(F)F | 32% |
| COc1cc(NC(=O)Nc2ccc(Br)cc2C(=O)Nc2ccc(Br)cc2)cc(OC)c1OC | 98% |
| CN(CCCCN)Cc1ccc(-c2ccc(Cl)cc2)cc1 | 20% |
| CCOc1ccccc1CNc1nccc(NCCc2cn(C)c3ccccc23)n1 | 62% |
| Cc1oc(-c2cccc(Oc3ccccc3)c2)nc1CN(Cc1cnn(C)c1)C(C)C | 61% |
| CC(Oc1ccc(Cl)cc1)C(=O)Nc1cc(C(F)(F)F)ccc1-n1cncn1 (stereo not given) | 98% |
| COc1ccc2nccc([C@@H](O)CN3CCC(NC(=O)/C=C/c4ccc5[nH]c(=O)ccc5c4)CC3)c2c1 | 83% |
| Oc1ccc(Nc2nc(NCc3ccccc3)c3ccccc3n2)cc1 | 100% |
| Fc1ccc2[nH]c(-c3ccc(-c4ccc(CN5CCN(c6ccncc6)CC5)cc4)cc3)nc2c1.O=C(O)C(F)(F)F | 100% |
| O=C(NCCCCN1CC=C(c2ccc3c(c2OCC2CC2)CCCC3)CC1)c1ccc(-c2ccc(C(F)(F)F)cc2)cc1 | 60% |

These compounds were tested on HepG2 (assay: GSK_TCMDC: Percent inhibition of human HepG2 cell line. Test compounds present at 10uM.).
Assay type: functional

| SMILES | Inhibition |
| --- | --- |
| Cc1cc(NC(=O)c2cc(S(=O)(=O)N3CCCCC3)ccc2C)no1 | 0% |
| COc1ccc2nccc([C@@H](O)CN3CCC(NC(=O)C(=Cc4ccc(Cl)cc4Cl)c4ccc(-c5ccccc5)cc4)CC3)c2c1 | 1% |
| Cc1ccc(-c2csc(C)n2)c(C)c1 | 12% |
| O=C(c1ccc(Cl)cc1)N1CCCC(C(=O)N(Cc2nnc(-c3ccccc3Cl)o2)C2CC2)C1 (stereo not given) | 10% |
| CN(C)S(=O)(=O)c1ccc(Nc2nc(NCCC3C=NC=N3)nc3cc[nH]c(=O)c23)cc1 (stereo not given) | 8% |
| Brc1cc(Br)c2c(c1)C(NCCCNC1CCNc3c(Br)cc(Br)cc31)CCN2 (stereo not given) | 18% |
| CCc1sc(N2CCN(C)CC2)nc1C(=O)NCCc1ccc(Cl)c(Cl)c1.O=C(O)C(F)(F)F | 5% |
| COc1cc2c(cc1O)[C@@H]1[C@H](O)[C@@H](O)C=C3CCN(C2)[C@H]31 [PSEUDOLYCORINE] | 18% |
| COc1cc(Cc2cnc(N)nc2N)c2ccsc2c1OC.Cl | 5% |
| CN1CCN(c2ccnc3cc4c(cc23)N(Cc2ccccc2)CC4)CC1 | 0% |
| Cc1ccc2nc(-c3ccc(C(=O)NC4CCN(Cc5ccccc5)CC4)s3)[nH]c2c1 | 13% |
| CC(C)CCn1c(Sc2ccc(C#N)c([N+](=O)[O-])c2)nnc1-c1cccc(Cl)c1 | 33% |
| Cc1cc(NCCC(=O)NCCOc2ccccc2)nc(NCCOc2ccccc2)n1.O=C(O)C(F)(F)F | 8% |
| Br.CC1(C)NC(N)=NC(=N)N1OCCSCCON1C(=N)N=C(N)NC1(C)C | 34% |
| COc1cccc2c(Nc3ccccc3C)nc(Nc3ccccc3C)nc12 | 9% |
| CC(C)N1CCC(N(Cc2ccc(-c3ccc(C(F)(F)F)cc3)cc2)C(=O)Cn2c(CCc3cccc(F)c3F)cc(=O)c3ccccc32)CC1.O=C(O)C(O)C(O)C(=O)O | 50% |
| COc1ccc2nccc([C@@H](O)CN3CCC(NC(=O)Cc4ccc(Br)c5ccccc45)CC3)c2c1 | 10% |
| Cl.O=c1cc(NCCCNCc2ccc(Cl)c(Cl)c2)[nH]c2ccc(Oc3ccccc3)cc12 | 1% |
| COc1ccc2nccc([C@@H](O)CN3CCC(NCCOc4ccncc4)CC3)c2c1.O=C(O)C(=O)O | 11% |
| CCCCN1CCN(CCCNc2c3ccccc3nc3ccccc23)CC1.Cl | 26% |

| SMILES | Inhibition |
| --- | --- |
| CC(CCc1ccccc1)NCC(O)c1cccc(C(F)(F)F)c1.Cl (stereo not given) | 18% |
| CN(C)CCn1c(N)c(-c2nc3ccccc3s2)c2nc(C#N)c(C#N)nc21 | 4% |
| Cc1cccc(CN2CCCN(Cc3ccc(C(=O)Nc4ccc(Cl)cc4)cc3)CC2)c1.O=C(O)C(F)(F)F | 54% |
| COc1ccc(CCN(C)CCCOc2ccc(NC(=O)COc3cccc4sc5ccccc5c(=O)c34)cc2)cc1OC | 99% |
| Cc1ccc(Cn2cnc3cc(C(=O)Nc4ccc(-c5ccc(CN(C)C)cc5)cc4)ccc3c2=O)o1 | 43% |
| Clc1ccc2c(NCc3ccc4c(c3)OCO4)ccnc2c1 | 6% |
| COc1cc2nc(NCCCN3CCCCC3)nc(NCc3ccccc3)c2cc1OC | 12% |
| CC(C)c1cc2c(ccc3nc(N)nc(N)c32)o1 | 66% |
| O=S(=O)(Nc1ccc(CCN2CCCCC2CCN2CCCC2)cc1)c1ccc(-c2ccccc2)cc1 (stereo not given) | 18% |
| Cc1ccc(/C=C/C(=O)NCCCCCN2CCN(C(=O)Nc3ccc(Cl)c(C(F)(F)F)c3)CC2)cc1 | 10% |
| CN1CCCN(Cc2ccc(-c3cccc(NC(=O)c4cccc(Cl)c4)c3)cc2)CC1.O=C(O)C(F)(F)F | 33% |
| COc1cc(NC(=O)Nc2ccc(Br)cc2C(=O)Nc2ccc(Br)cc2)cc(OC)c1OC | 0% |
| CN(CCCCN)Cc1ccc(-c2ccc(Cl)cc2)cc1 | 96% |
| CCOc1ccccc1CNc1nccc(NCCc2cn(C)c3ccccc23)n1 | 27% |
| Cc1oc(-c2cccc(Oc3ccccc3)c2)nc1CN(Cc1cnn(C)c1)C(C)C | 22% |
| CC(Oc1ccc(Cl)cc1)C(=O)Nc1cc(C(F)(F)F)ccc1-n1cncn1 (stereo not given) | 0% |
| COc1ccc2nccc([C@@H](O)CN3CCC(NC(=O)/C=C/c4ccc5[nH]c(=O)ccc5c4)CC3)c2c1 | 2% |
| Oc1ccc(Nc2nc(NCc3ccccc3)c3ccccc3n2)cc1 | 33% |
| Fc1ccc2[nH]c(-c3ccc(-c4ccc(CN5CCN(c6ccncc6)CC5)cc4)cc3)nc2c1.O=C(O)C(F)(F)F | 37% |
| O=C(NCCCCN1CC=C(c2ccc3c(c2OCC2CC2)CCCC3)CC1)c1ccc(-c2ccc(C(F)(F)F)cc2)cc1 | 25% |
